From PubChem BioAssay (EPA / NIEHS) come the findings set out here.

Records with an inconclusive call do not appear. Activity calls are given as the source filed them. Rule for the calls, unless noted: active = hit-call score of the fitted dose curve at least 0.9, where 1 is the maximum; inactive = score below 0.9.

The nature of assay [1]: ATG_TAL_CIS: Attagene CIS-FACTORIAL HepG2 Assay for human TAL Basal Promoter (AID 2282966).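 Note: background control endpoint measuring basal TAL promoter reporter mRNA not a specific factor.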 The settings on record: HepG2 Attagene cis-factorial TAL promoter reporter; actives raise or lower the signal. In a few lines: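 HepG2, transient MRTU transfection, 24 h compound exposure; RNA → oligo(dT) RT → PCR → 6-FAM primer extension → HpaI digest → CE fluorescence. Bidirectional curve fit vs DMSO. Background-control readout.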

The nature of assay [2]: ATG_TGFb_CIS: Attagene CIS-FACTORIAL HepG2 Assay for human Transforming Growth Factor (TGF) (AID 2282967). Conditions: HepG2 Attagene CIS TGFb reporter, mRNA transcription; actives raise or lower the signal. The gist of the method:
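HepG2 cells transiently transfected with cis-promoter-driven multiple reporter units measure endogenous TF activity; reporter mRNA quantified at 24 h by RT-PCR, FAM labeling, HpaI digestion and capillary electrophoresis. Bidirectional fit vs DMSO.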

Assay [3] can be described thus: ATG_VDRE_CIS: Attagene CIS-FACTORIAL HepG2 Assay for human Vitamin D Receptor Element (VDRE) (AID 2282968). The settings on record: HepG2 VDRE cis-reporter transcription, actives raise or lower the signal. In a few lines:
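Readout is VDRE-driven reporter mRNA reflecting endogenous factor activity in human HepG2 cells, sampled 24 h post-dose. Quantification used labelled RT-PCR products separated by capillary electrophoresis; bidirectional analysis relative to DMSO.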

Assay [4] concerns the target X-box-binding protein 1 (Homo sapiens) (UniProt P17861). The assay can be described thus: ATG_Xbp1_CIS: Attagene CIS-FACTORIAL HepG2 Assay for human X-box Binding Protein 1 (XBP1) (AID 2282972). Conditions: HepG2 XBP1 cis-element reporter, Attagene multiplex; actives raise or lower the signal. In a few lines: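 Reporter transcripts were quantified by RT-PCR with fluorescent primer extension and capillary electrophoresis after 24 h chemical exposure. Cells: transiently transfected HepG2 carrying cis-regulated reporter constructs; data fitted bidirectionally relative to DMSO.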

Assay [5] concerns the target Oxysterols receptor LXR-alpha (Homo sapiens) (UniProt Q13133). The assay can be described thus: ATG_LXRa_TRANS: Attagene TRANS-FACTORIAL HepG2 Assay for human Liver X Receptor alpha (LXRa) (AID 2282980; active = hit-call score of the fitted dose curve at least 0.9, where 1 is the maximum). The settings on record: HepG2 Attagene TRANS reporter, LXRa transactivation. In a few lines:
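Read-out: reporter transcript levels by RT-PCR plus capillary electrophoresis, fluorescence intensity. Transiently transfected HepG2, exogenous NR-GAL4 chimera, GAL4-UAS reporters; 24 h compound exposure. Activity = increase over DMSO negative control.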

Assay [6] concerns the target Hepatocyte nuclear factor 4-alpha (Homo sapiens) (UniProt P41235). The assay is described as follows: ATG_HNF4a_TRANS: Attagene TRANS-FACTORIAL HepG2 Assay for human Hepatocyte Nuclear Factor 4 alpha (HNF4a) (AID 2282982; active = hit-call score of the fitted dose curve at least 0.9, where 1 is the maximum). Conditions: HepG2 HNF4a transactivation reporter, mRNA readout. In a few lines: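 Activity of an exogenous HNF4a–Gal4 fusion scored as induced GAL4-UAS reporter transcripts after 24 h chemical exposure of transfected human HepG2 cells. Read-out via RT-PCR with 6-FAM labelling and capillary electrophoresis; rise over DMSO baseline.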

A short description of assay [7]: ATG_M_06_TRANS: Attagene TRANS-FACTORIAL HepG2 Assay for M06 Transcription Factor (Internal Marker) (AID 2282983; active = hit-call score of the fitted dose curve at least 0.9, where 1 is the maximum). Conditions: HepG2 Attagene TRANS M06 internal marker reporter. In a few lines: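 Read-out: fluorescent reporter cDNA fragments resolved by capillary electrophoresis after RT-PCR and HpaI cut. Source cells were HepG2 carrying transfected multi-reporter GAL4 constructs, dosed 24 h. Increase over DMSO control analysed.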

Assay [8] is described as follows: ATG_M_32_TRANS: Attagene TRANS-FACTORIAL HepG2 Assay for M32 Transcription Factor (Internal Marker) (AID 2282984; active = hit-call score of the fitted dose curve at least 0.9, where 1 is the maximum;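 note: transcript level of a background control reporter unit measured by RT-PCR and capillary electrophoresis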). The settings on record: HepG2 Attagene TRANS M32 internal marker reporter. The gist of the method: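 Internal background reporter in transfected HepG2: after 24 h chemical exposure, RNA reverse-transcribed, reporter cDNA amplified, fluorescently labelled and HpaI-cut, then sized by capillary electrophoresis. Gain of signal fitted against DMSO control.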

The target in assay [9] is Nuclear receptor subfamily 4 group A member 2 (Homo sapiens) (UniProt P43354). The assay is described as follows: ATG_NURR1_TRANS: Attagene TRANS-FACTORIAL HepG2 Assay for human Nuclear Receptor Related Protein 1 (NURR1) (AID 2282985; active = hit-call score of the fitted dose curve at least 0.9, where 1 is the maximum). Conditions: HepG2 Attagene TRANS reporter, mRNA readout. In a few lines:
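Reporter transcript induction, measured by RT-PCR with fluorescent labelling, HpaI digestion and capillary electrophoresis, after 24 hr dosing of human HepG2 cells transiently expressing an exogenous NR-Gal4 fusion with GAL4-UAS-driven reporters; DMSO as baseline.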

Assay [10] concerns the target Nuclear respiratory factor 1 (Homo sapiens) (UniProt Q16656). The assay is described as follows: ATG_NRF1_CIS: Attagene CIS-FACTORIAL HepG2 Assay for human Nuclear Respiratory Factor 1 (NRF1) Orphan Gene (AID 2282987). Conditions: HepG2 NRF1 cis-element reporter, Attagene multiplex; actives raise or lower the signal. In a few lines: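 Reporter mRNA induction or loss in HepG2 cells after 24 h dosing; cis-regulated reporter constructs report endogenous transcription-factor activity. Quantified by RT-PCR/capillary electrophoresis fluorescence, DMSO-referenced.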

The target of assay [11] is Estrogen-related receptor gamma (Homo sapiens) (UniProt P62508). The assay can be described thus: ATG_ERRg_TRANS: Attagene TRANS-FACTORIAL HepG2 Assay for human Estrogen-Related Receptor gamma (ERRg) (AID 2282977; active = hit-call score of the fitted dose curve at least 0.9, where 1 is the maximum;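 note: hits increase reporter signal over DMSO so potencies reflect activators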). The settings on record: HepG2 Attagene TRANS reporter, ERRg transactivation. In a few lines:
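Induction of reporter transcripts through a chimeric NR-Gal4 protein is quantified in transfected human HepG2 liver cells after 24 h chemical exposure, using RT-PCR with capillary electrophoresis detection and DMSO as baseline.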

In assay [12] the target is Glucocorticoid receptor (Homo sapiens) (UniProt P04150). The assay is described as follows: ATG_GR_TRANS: Attagene TRANS-FACTORIAL HepG2 Assay for human Glucocorticoid Receptor (GR) (AID 2282978; active = hit-call score of the fitted dose curve at least 0.9, where 1 is the maximum;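 note: activators score as hits since higher reporter transcript over DMSO is fitted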). The settings on record: HepG2 Attagene TRANS GR reporter, mRNA transcription. The gist of the method:
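Transiently transfected HepG2 cells express chimeric NR-GAL4 proteins acting on GAL4-UAS reporter units. Compounds are applied for 24 h. mRNA induction over DMSO is measured by capillary electrophoresis.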

Assay [13] has as its target Bile acid receptor (Homo sapiens) (UniProt Q96RI1). The assay can be described thus: ATG_FXR_TRANS: Attagene TRANS-FACTORIAL HepG2 Assay for Farnesoid X Receptor (FXR) (AID 2282979; active = hit-call score of the fitted dose curve at least 0.9, where 1 is the maximum;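 note: hits raise reporter mRNA above DMSO so AC50 marks FXR activation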). Conditions: HepG2 Attagene TRANS FXR-GAL4 reporter transcription. The gist of the method: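 Read-out: fluorescent reporter transcripts quantified by capillary electrophoresis after RT-PCR of total RNA. Source cells were HepG2 transiently carrying chimeric NR-GAL4 plus GAL4-UAS reporter units, dosed 24 h. Activity fitted upward relative to DMSO baseline.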

Assay [14] concerns the target Oxysterols receptor LXR-beta (Homo sapiens) (UniProt P55055). The assay is described as follows: ATG_LXRb_TRANS: Attagene TRANS-FACTORIAL HepG2 Assay for human Liver X Receptor beta (LXRb) (AID 2282981; active = hit-call score of the fitted dose curve at least 0.9, where 1 is the maximum). Conditions: HepG2 Attagene TRANS GAL4-LXRb reporter, mRNA. The gist of the method: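 After 24 h chemical treatment of transfected HepG2 cells carrying exogenous NR-Gal4 chimeras, reporter mRNA was quantified by fluorescent RT-PCR and capillary electrophoresis; activity taken as increase over DMSO controls.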

For assay [15], the target named is Transcriptional activator Myb (Homo sapiens) (UniProt P10242). The assay is described as follows: ATG_Myb_CIS: Attagene CIS-FACTORIAL HepG2 Assay for human Myeloblastosis (Myb) Proto-Oncogene Transcription Factor (AID 2282986). The settings on record: HepG2 Attagene CIS-FACTORIAL Myb reporter transcription; actives raise or lower the signal. The gist of the method: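 Using HepG2 liver cells bearing transiently transfected cis-promoter reporter constructs, the assay measures induction or loss of reporter mRNA after 24 hours of dosing. Detection used fluorescently labeled RT-PCR products separated by capillary electrophoresis.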

Assay [16] in a line: ATG_GAL4_TRANS: Attagene TRANS-FACTORIAL HepG2 Assay for GAL4 (Internal Marker) (AID 2282976; active = hit-call score of the fitted dose curve at least 0.9, where 1 is the maximum). Conditions: HepG2 Attagene TRANS GAL4 internal marker reporter. The gist of the method: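 RT-PCR/capillary electrophoresis readout of reporter mRNA. HepG2, transient MRTU transfection (GAL4-UAS reporters), 24 h compound exposure. Background-control endpoint, positive direction vs DMSO baseline.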

Sequence of Hepatocyte nuclear factor 4-alpha (Homo sapiens) (P41235 whole entry, looked up, the tested form may be a part): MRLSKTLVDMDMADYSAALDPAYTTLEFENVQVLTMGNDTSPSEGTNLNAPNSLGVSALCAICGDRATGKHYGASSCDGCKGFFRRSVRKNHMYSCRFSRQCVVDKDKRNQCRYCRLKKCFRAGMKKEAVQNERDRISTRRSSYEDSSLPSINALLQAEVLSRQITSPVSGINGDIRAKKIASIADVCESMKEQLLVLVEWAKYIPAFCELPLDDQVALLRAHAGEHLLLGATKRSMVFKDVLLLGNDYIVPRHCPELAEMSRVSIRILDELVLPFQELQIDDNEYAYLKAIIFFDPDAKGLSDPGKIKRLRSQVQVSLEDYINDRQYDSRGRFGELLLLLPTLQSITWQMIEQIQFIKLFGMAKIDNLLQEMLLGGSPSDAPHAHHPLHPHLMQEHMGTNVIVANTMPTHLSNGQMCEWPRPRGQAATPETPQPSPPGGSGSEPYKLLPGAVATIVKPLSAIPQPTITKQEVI
Sequence of Oxysterols receptor LXR-alpha (Homo sapiens) (Q13133 whole entry, looked up, the tested form may be a part): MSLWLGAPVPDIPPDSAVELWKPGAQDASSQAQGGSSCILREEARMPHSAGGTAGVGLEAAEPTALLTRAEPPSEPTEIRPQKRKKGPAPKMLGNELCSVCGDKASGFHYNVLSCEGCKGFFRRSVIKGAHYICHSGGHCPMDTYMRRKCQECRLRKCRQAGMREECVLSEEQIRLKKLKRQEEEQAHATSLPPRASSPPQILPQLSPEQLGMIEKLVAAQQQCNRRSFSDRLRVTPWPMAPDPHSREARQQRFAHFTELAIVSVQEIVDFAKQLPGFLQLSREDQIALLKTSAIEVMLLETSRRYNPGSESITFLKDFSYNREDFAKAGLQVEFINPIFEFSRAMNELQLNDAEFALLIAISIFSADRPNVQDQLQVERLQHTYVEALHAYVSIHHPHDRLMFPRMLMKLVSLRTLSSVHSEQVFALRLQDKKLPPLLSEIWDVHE
Sequence of Nuclear respiratory factor 1 (Homo sapiens) (Q16656 whole entry, looked up): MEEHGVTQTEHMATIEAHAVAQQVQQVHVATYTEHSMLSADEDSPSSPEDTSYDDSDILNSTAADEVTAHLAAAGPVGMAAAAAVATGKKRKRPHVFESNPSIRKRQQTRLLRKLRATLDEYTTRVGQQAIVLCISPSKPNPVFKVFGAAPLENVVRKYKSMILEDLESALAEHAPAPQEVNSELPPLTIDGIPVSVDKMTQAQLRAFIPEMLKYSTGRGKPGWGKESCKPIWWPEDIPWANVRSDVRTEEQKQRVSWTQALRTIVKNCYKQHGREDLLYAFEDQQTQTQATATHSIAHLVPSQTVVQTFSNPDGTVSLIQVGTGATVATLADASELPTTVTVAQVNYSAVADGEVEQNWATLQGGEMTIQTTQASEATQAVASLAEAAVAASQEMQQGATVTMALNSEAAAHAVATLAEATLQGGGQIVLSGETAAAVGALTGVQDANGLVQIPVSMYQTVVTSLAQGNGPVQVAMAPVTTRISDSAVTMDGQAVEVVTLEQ
Sequence of Transcriptional activator Myb (Homo sapiens) (P10242 whole entry, looked up): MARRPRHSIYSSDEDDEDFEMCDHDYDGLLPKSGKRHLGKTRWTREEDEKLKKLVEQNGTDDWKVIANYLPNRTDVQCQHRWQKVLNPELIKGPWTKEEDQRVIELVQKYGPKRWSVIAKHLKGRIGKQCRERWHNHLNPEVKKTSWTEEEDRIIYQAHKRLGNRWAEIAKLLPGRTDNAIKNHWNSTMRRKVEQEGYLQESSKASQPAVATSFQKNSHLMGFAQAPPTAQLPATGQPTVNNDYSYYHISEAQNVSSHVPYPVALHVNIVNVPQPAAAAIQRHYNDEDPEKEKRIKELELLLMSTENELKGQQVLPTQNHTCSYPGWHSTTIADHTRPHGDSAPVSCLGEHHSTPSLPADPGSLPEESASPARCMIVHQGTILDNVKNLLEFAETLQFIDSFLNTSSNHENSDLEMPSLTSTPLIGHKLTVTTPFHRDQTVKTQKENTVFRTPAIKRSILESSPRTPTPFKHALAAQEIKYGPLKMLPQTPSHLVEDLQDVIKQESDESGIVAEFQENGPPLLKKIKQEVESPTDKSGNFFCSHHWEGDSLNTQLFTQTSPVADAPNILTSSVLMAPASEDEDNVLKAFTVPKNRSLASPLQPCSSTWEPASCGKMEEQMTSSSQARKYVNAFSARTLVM
Sequence of Glucocorticoid receptor (Homo sapiens) (P04150 whole entry, looked up, the tested form may be a part): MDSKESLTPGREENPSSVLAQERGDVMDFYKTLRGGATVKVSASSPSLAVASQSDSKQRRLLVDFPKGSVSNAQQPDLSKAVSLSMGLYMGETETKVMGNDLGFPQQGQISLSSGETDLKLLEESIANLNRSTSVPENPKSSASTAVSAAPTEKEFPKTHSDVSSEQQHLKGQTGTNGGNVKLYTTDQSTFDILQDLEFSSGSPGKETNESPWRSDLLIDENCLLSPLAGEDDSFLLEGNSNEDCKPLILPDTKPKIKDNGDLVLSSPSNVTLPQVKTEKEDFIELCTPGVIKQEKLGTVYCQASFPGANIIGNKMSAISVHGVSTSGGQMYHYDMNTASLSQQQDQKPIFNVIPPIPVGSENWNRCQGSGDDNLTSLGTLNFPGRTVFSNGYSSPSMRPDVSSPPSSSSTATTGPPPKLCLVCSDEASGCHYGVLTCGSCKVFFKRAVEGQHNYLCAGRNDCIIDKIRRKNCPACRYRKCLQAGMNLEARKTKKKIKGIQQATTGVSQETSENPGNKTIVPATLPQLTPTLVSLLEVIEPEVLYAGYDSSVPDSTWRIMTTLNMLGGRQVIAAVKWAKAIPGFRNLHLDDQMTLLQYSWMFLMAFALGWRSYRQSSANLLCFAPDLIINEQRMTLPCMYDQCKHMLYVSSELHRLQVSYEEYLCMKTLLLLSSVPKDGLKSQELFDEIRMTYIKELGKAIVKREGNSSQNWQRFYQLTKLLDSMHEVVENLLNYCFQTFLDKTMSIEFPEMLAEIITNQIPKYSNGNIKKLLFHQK
Sequence of Nuclear receptor subfamily 4 group A member 2 (Homo sapiens) (P43354 whole entry, looked up, the tested form may be a part): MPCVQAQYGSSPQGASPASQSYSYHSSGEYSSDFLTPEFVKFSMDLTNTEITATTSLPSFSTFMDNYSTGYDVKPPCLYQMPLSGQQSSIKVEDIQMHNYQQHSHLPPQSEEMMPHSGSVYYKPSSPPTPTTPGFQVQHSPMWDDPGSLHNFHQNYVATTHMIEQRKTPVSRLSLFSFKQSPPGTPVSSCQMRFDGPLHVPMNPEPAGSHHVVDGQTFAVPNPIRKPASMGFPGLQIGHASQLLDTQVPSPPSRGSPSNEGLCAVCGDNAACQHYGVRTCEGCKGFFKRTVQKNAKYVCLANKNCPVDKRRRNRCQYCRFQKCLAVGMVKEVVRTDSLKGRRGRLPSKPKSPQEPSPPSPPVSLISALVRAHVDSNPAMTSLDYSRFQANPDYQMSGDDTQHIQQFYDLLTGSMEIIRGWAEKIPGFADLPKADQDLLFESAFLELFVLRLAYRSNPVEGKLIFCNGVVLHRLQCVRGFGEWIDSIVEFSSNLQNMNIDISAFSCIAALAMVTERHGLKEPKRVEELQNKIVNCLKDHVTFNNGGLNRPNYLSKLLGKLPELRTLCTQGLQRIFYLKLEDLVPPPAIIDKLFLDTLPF
Sequence of X-box-binding protein 1 (Homo sapiens) (P17861 whole entry, looked up): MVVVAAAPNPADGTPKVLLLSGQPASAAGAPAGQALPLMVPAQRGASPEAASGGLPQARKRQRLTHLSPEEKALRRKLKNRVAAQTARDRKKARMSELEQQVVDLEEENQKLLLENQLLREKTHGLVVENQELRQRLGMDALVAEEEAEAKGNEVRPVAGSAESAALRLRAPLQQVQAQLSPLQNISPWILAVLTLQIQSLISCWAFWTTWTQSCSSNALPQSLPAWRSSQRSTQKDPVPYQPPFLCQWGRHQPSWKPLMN
Sequence of Bile acid receptor (Homo sapiens) (Q96RI1 whole entry, looked up, the tested form may be a part): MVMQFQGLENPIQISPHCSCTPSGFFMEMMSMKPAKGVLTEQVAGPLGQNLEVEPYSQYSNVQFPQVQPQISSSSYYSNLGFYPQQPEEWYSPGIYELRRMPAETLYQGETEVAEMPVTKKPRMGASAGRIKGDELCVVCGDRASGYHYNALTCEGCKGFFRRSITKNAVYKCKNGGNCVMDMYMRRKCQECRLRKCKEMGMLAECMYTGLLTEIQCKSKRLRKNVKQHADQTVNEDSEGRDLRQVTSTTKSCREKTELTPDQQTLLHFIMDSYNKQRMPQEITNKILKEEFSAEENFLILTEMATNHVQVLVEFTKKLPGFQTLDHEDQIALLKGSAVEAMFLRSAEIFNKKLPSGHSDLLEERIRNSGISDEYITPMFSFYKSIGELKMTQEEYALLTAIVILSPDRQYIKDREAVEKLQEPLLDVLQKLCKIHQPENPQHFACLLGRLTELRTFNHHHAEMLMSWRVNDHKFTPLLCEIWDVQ
Sequence of Estrogen-related receptor gamma (Homo sapiens) (P62508 whole entry, looked up, the tested form may be a part): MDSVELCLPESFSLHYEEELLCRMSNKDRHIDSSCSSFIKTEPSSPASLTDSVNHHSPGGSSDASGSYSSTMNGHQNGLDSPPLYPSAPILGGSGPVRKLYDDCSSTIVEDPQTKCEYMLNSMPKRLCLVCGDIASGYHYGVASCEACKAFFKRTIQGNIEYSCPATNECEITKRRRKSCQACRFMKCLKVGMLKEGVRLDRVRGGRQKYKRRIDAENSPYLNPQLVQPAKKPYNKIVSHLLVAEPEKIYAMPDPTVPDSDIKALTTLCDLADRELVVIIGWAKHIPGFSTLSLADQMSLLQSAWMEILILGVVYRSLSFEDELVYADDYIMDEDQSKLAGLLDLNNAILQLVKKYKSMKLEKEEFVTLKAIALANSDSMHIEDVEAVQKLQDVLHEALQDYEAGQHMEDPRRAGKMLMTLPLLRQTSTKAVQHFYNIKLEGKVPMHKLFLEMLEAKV

For the compound `N#Cc1nc(Cl)c(Cl)c(Cl)c1Cl`, the result in assay [1], in assay [2], in [5], in [7], in assay [8] and in assay [9] was inactive. Moreover, the AC50 in assay [3] was 4.14 µM (active); in assay [4] it was 5.85 µM (active); in [6], 5.77 µM (active); in assay [10] it was 5.93 µM (active).

In the case of `COc1cc(C(C)(C)C)c(O)c(C(C)(C)C)c1`, the result in [1], in assay [2], in [3], in [4], in assay [11] and in assay [12] was inactive. Also, the call in [13], in assay [5], in [14], in assay [7], in assay [9] and in assay [15] was inactive. Moreover, the call in assay [10] was inactive.

Consider `C=C[Si](OCC)(OCC)OCC`, for which the compound was called inactive in assay [1], in assay [2], in assay [3], in assay [4], in assay [16] and in [12]. The compound was classed as inactive in assay [7], in [8] and in [15].

As to `CC[Si](OC(C)=O)(OC(C)=O)OC(C)=O`, the call in [1], in assay [2], in [4], in assay [5], in [6] and in assay [7] was inactive. Besides, the call in assay [15] was inactive. Also, the AC50 in assay [3] was 33.8 µM (active).

As for `COc1nc(C)nc(N)n1`, the compound was called inactive in assay [1], in [2], in assay [3], in assay [4], in [5] and in assay [6]. In addition, the compound was classed as inactive in [7], in [8], in assay [9], in assay [15] and in assay [10].

As to `FC1(F)C(F)(F)C(F)(F)C2(F)C(F)(C1(F)F)C(F)(F)C(F)(F)C1(F)C(F)(F)C(F)(F)C(F)(F)C(F)(F)C12F` (centres undefined), the outcome in [1], in assay [2], in assay [3], in assay [4], in assay [12] and in [6] was inactive. Further, the outcome in [7] and in assay [10] was inactive.
